Compounds with a hit are over-represented: about 3.8% of the library has one in this group of screens.
Jurkat NFkB inh: inhibitors of induced NF-kB luciferase reporter, primary screen, TCR NF-kB activation inhibitor project, cell-based, luminescence, uHTS | Jurkat, PMA/ionomycin-induced NF-kB luciferase reporter | inhibition, % at 4 µM | actives 0.53% (n = 330,000); in the data active = inhibition above about 50%
Mdm2-MdmX inh: inhibitors of human Mdm2-MdmX association, primary screen, cell-based, luminescence, split luciferase, SaOS-2, uHTS. Protein Mdm4 (Homo sapiens) + E3 ubiquitin-protein ligase Mdm2 (Homo sapiens), …. SaOS-2 split-luciferase Mdm2/MdmX complementation. inhibition, % at 8 µM. actives 3% (n = 330,000);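 active = inhibition of at least 50% at 8 µM in the primary screen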
697 NFkB inh: inhibitors of PMA/ionomycin-induced NF-kB reporter, 697 cells, primary screen, B-cell NF-kB inhibitor project, cell-based, luminescence, uHTS; 697 B-cell NF-kB luciferase reporter, 16 h; inhibition, % at 4 µM; actives 0.33% (n = 330,000); AID 435022, 2010; in the data active = inhibition above about 35%
NTR1 ag: agonists of human NTR1, primary screen, imaging, U2OS cells, beta-arrestin-GFP, high content. Neurotensin receptor type 1 (Homo sapiens), P30989. NTR1-U2OS beta-arrestin-GFP spot imaging, agonist mode. activation, % at 20 µM. actives 0.17% (n = 330,000);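 active = activation at or above 40% of the spot to cytoplasm intensity ratio, with at least 20 cells analyzed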;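 note: 0% = DMSO without peptide and 100% = 100 nM NTR1 peptide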
A1 inh: caspase 3/7 activation in MEF A1-2A-BIM cells, primary screen, A1 inhibitor project, cell-based, luminescence, HTS; actives 0.066% (n = 330,000); Caspase-Glo 3/7 luminescence, 3 h; percent of clofoctol response, vehicle zero; caspase activation, % (no concentration beside the values);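 active = over half of replicate activation scores above 10%, or exactly half above 10 with the replicate mean above 10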
Beta apoptosis: inhibitors of cytokine-induced beta cell apoptosis, primary screen, luminescence | actives 0.8% (n = 300,000) | INS-1E cytokine-induced death, ATP luminescence, 48 h; percent of positive-control rescue, neutral wells zero | protection from apoptosis, % (test concentration not listed) | AID 435005, 2010;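 active = Every replicate reaches about 75%, or at least half do and their mean reaches it too, limit read from the data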;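 note: 0% = cytokine-treated negative control wells and 100% = positive control rescue; higher means more ATP so stronger rescue from cytokine killing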
Mdm2-MdmX conf: Mdm2-MdmX complex disruptors, retested hits, confirmation, luminescence, single concentration | shares compounds with Mdm2-MdmX inh | Mdm2-MdmX binding, luminescent assay | inhibition, % at 8 µM | actives 55% (n = 10,000) | AID 489028, 2010; in the data active = inhibition above about 40%
Full FLuc ctr: full-length luciferase signal inhibition, confirmation, counter-screen for Mdm2/MdmX interaction inhibitor project, cell-based, single concentration, SaOS-2 | shares compounds with Mdm2-MdmX inh | SaOS-2 full-length luciferase counterscreen, luminescence | inhibition, % at 8 µM | actives 77% (n = 6,200) | AID 504607, 2011;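 active = mean inhibition at 8 µM reaching about 37%, which flags the compound as non-specific, limit read from the data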;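 note: p53-null SaOS-2 cells with luciferase driven by a doxycycline-inducible promoter; compound on cells about two nights before reading with doxycycline added after day one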
* hit, by the source's call; x = no result shown.

SMILES	Jurkat NFkB inh	Mdm2-MdmX inh	697 NFkB inh	NTR1 ag	A1 inh	Beta apoptosis	Mdm2-MdmX conf	Full FLuc ctr
C=CCc1cccc(/C=N/NC(=O)CNc2cccc3ccccc23)c1O	-2.5	71.2*	6.6	6.2	0.0	x	66.0*	38.9*
Cc1ccc(S(=O)(=O)Cc2ccccc2Cl)cc1	6.3	-2.9	7.7	0.4	-0.9	-2.7	x	x
CC(C)c1ccc(N(CC(=O)NCc2cccnc2)S(=O)(=O)c2ccccc2)cc1	-11.2	19.0	-6.3	1.2	-0.3	-6.2	x	x
O=C(O)/C=C/c1cnc2ccccc2n1	7.3	4.9	15.7	0.5	-0.2	-9.3	x	x
Cn1c(=O)c(=O)n(C)c2cc(S(=O)(=O)N3CCOc4ccccc43)ccc21	3.1	-2.4	-1.8	-0.2	0.5	4.7	x	x
Cc1ccc(C(NC(=O)C2CCCCC2)c2c(O)ccc3ccccc23)cc1 (centres undefined)	-6.6	80.3*	10.1	4.3	0.3	41.3	60.9*	49.2*
COc1cc(/C=C/c2ccc3cccc(OC)c3n2)c(O)c([N+](=O)[O-])c1	8.1	43.3	-5.0	3.9	0.9	28.4	x	x
C[C@H](NC(=O)c1nc[nH]c1C(=O)N1CCN(c2ccccc2)CC1)C(=O)OCc1ccccc1	5.4	-9.8	-13.2	2.9	-0.2	2.6	x	x
Clc1ccc(CN2CCN(c3ncccn3)CC2)cc1	-17.6	8.3	-0.1	-0.2	-0.5	-4.3	x	x
CC(C(=O)NC1(C#N)CCCCC1)N(C)CC(=O)Nc1ccc(Cl)c(Cl)c1 (centres undefined)	-12.4	30.2	-2.6	2.4	0.3	13.4	x	x
CC(C)(C)c1ccc(-n2nc(C#N)c(Cl)cc2=O)cc1	39.7	100.3*	13.0	-1.7	x	x	100.2*	0.9
COc1ccc(C(=O)c2c(C(F)(F)F)oc3c2C(=O)c2ccccc2C3=O)cc1	13.1	78.0*	-28.8	3.5	-1.1	115.4*	66.2*	53.7*
O=C(Nc1ccc2c(c1)CCCN2C(=O)c1cccs1)c1ccccc1	-45.9	20.2	-54.2	2.1	-2.7	7.7	x	x
N=c1c2c(ncn1CCN1CCOCC1)Oc1ccc3ccccc3c1C2c1ccccc1 (centres undefined)	-6.2	39.6	-10.4	14.8	0.4	18.7	x	x
COc1ccc(Cl)cc1NC(=O)COc1ccc(S(=O)(=O)N2CCOCC2)cc1C	4.7	68.3*	12.5	5.7	-0.2	4.4	18.4	x
COc1cccc(NC(=S)N(CCCN2CCCC2)Cc2ccco2)c1	-1.1	4.9	-16.1	2.0	0.2	-16.5	x	x
N=c1n(CCO)c2ccccc2n1Cc1ccc(Cl)cc1	1.2	29.5	-3.3	-0.8	-0.1	3.1	x	x
C=CCn1c(C)nnc1SCC(=O)c1c(N)n(C2CC2)c(=O)[nH]c1=O	-11.1	15.5	6.7	0.0	x	x	x	x
COc1cc(/C=N/Nc2nc3ccccc3s2)cc([N+](=O)[O-])c1O	-17.1	-4.9	-36.9	2.0	-1.0	-0.9	x	x
COc1ccc(C(=O)Nc2nc3cc(OC)c(OC)cc3c(=O)[nH]2)cc1	0.3	71.0*	10.8	1.5	0.4	17.8	-9.9	x
COc1ccc(N2CCN(S(=O)(=O)CCNC(=O)COc3ccc(Cl)cc3)CC2)cc1	0.8	24.8	2.8	1.4	-0.4	-6.2	x	x
CCOC(=O)N1CCN(Cc2ccc(O)c3ncccc23)CC1	3.4	50.2*	-8.5	2.4	-0.7	-1.1	-8.9	x
CC(/C=C1\SC(=S)N(CCC(=O)Nc2ccc(O)cc2)C1=O)=C\c1ccccc1	1.9	62.0*	-6.3	0.6	0.2	2.4	22.6	x
O=C(CC1C(=O)NCCN1C(=O)c1ccccc1)Nc1cc(Cl)ccc1Cl (centres undefined)	3.2	22.9	17.0	1.6	-1.2	2.0	x	x
O=C(NCc1ccccc1)C(c1ccncc1)N(C(=O)c1ccccn1)c1ccccc1 (centres undefined)	-11.9	23.5	-11.0	-1.1	0.4	-2.1	x	x
SMILES	Jurkat NFkB inh	Mdm2-MdmX inh	697 NFkB inh	NTR1 ag	A1 inh	Beta apoptosis	Mdm2-MdmX conf	Full FLuc ctr
COC(=O)Cn1c(=NC(=O)c2sc3ccccc3c2Cl)sc2cc(S(N)(=O)=O)ccc21	-11.6	63.6*	-8.4	5.8	0.0	-0.7	38.2	51.5*
CN1CCc2c(sc(NC(=O)c3ccc([N+](=O)[O-])o3)c2C(N)=O)C1	14.8	94.2*	-5.4	0.0	0.8	-9.2	88.7*	55.2*
Cc1ccc(Cl)cc1N1CCN(C(=O)c2noc(C(C)C)c2[N+](=O)[O-])CC1	2.1	68.4*	-9.8	2.8	2.3	-2.9	63.8*	37.3*
COc1ccc(-c2nn(-c3ccccc3)cc2C(=O)NC2CCC(C)CC2)cc1 (centres undefined)	-0.3	27.6	4.0	0.3	-0.1	10.2	x	x
Cn1c2ccccc2c2nnc(SCC(=O)NC3CCCC3)nc21	-0.3	-6.6	5.7	-2.2	-0.2	-0.6	x	x
Nc1ncc(Br)cc1S(=O)(=O)Nc1cc(C(F)(F)F)cc(C(F)(F)F)c1	5.4	79.0*	-28.3	5.1	-0.3	14.6	37.5	55.8*
NC(=S)N/N=C/c1ccccc1OCc1cccc(Cl)c1	1.2	52.5*	8.8	16.0	0.6	24.9	24.4	x
O=C(CN1c2ccccc2Sc2ccccc21)NNC(=O)Nc1ccc(Cl)cc1	15.1	54.1*	7.2	17.3	0.8	x	35.7	53.7*
C[C@@H]1CN([C@H](C)CO)C(=O)c2cc(NC(=O)Nc3ccc(C(F)(F)F)cc3)ccc2O[C@H]1CN(C)S(=O)(=O)c1ccc(Cl)cc1	8.0	84.7*	-2.8	-0.4	-0.1	-6.8	15.5	x
O=C(NCCN1CCOCC1)c1ccc(/C=C2\Sc3ccccc3N(Cc3ccccc3F)C2=O)cc1	-10.8	59.8*	0.7	9.7	-1.2	-2.4	8.8	x
COc1ccc(-c2sc3ccc(N4CCOCC4)cc3c2C#CC2(O)CCCCC2)cc1	8.4	75.9*	-10.3	10.0	-1.2	4.0	10.0	x
Cc1ccc(C(C)C)cc1NC(=O)Nc1ccc([N+](=O)[O-])cc1	1.0	89.1*	11.9	33.9	0.9	120.9*	81.5*	41.7*
COc1ccc(-c2cc(-c3nc4ccccn4c3NCc3ccccc3)ccc2OC)cc1	3.3	99.1*	22.3	19.1	-1.8	125.0*	99.5*	52.1*
Cc1ccc(NC(=O)[C@H](Cc2ccccc2)NC(=O)[C@@H]2Cc3ccccc3CN2)c(C)c1	5.3	-1.0	3.9	2.8	0.1	6.7	x	x
CN(C)c1ccc(/C=N/NC(=O)c2ccc3c(c2)OCO3)cc1	10.1	5.7	-15.4	-0.1	-10.7	2.9	x	x
